Experimental data published in the supplement of paper PMC12494721.
Structures can show the parent of a compound that is named as a salt.

Key:
Settings in all cases: incubation time: 27 h, anaerobic, 37 °C;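 for the amine columns active = adjusted P below 0.05 in both replicates with a change the same way and a mean fold change under 0.8 or over 1.25; inactive = the rest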
[1] = test system: Clostridium sporogenes DSM 1664; assay: growth (OD595) fold change vs plate DMSO controls (fold change (ratio)); higher = more growth
In short: (§1)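 The reported measure is growth: the fold change against the median of DMSO controls on the plate. Absorbance at 595 nm from anaerobic 96-well mGAM cultures grown for 27 h at 37 °C was blank-subtracted, corrected for background with 20 µM compound solutions in water, and converted to OD with a calibration factor of 5. Fold changes above 1.5 appear as NA, and values are the mean of 2 biological replicates.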

Escherichia coli IAI1 [2] = assay: as above
In short: as §1

[3] = test system: Klebsiella aerogenes DSM 30053; assay: as above
In short: as §1

[4] = test system: Ruminococcus gnavus DSM 108212; assay: as above
In short: as §1

[5] = test system: Klebsiella aerogenes DSM 30053; assay: fold change of Histamine concentration vs plate DMSO controls (fold change (ratio)); higher = more amine produced, active = hit call of the paper (significant change in both replicates, either direction)
In short: (§2)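 Each value is the fold change relative to DMSO-only wells on the same plate. Four gut bacterial strains were grown anaerobically in mGAM at 37 °C for 27 h in 80 µL wells, starting at OD 0.1 before a 1:1 dilution, with compounds at 20 µM final (sweeteners 50 µM). Whole cultures were extracted with cold acetonitrile/methanol containing 0.1% formic acid, centrifuged, and amines were quantified by LC–triple-quadrupole MS (dynamic MRM) against external calibration curves with within-batch drift correction. Values are means of 2 biological replicates.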

[6] = test system: Clostridium sporogenes DSM 1664; assay: fold change of Tryptamine concentration vs plate DMSO controls (fold change (ratio)); higher = more amine produced, active = hit call of the paper (significant change in both replicates, either direction)
In short: as §2

[7] = test system: Ruminococcus gnavus DSM 108212; assay: as above
In short: as §2

Escherichia coli IAI1 [8] = assay: fold change of Putrescine concentration vs plate DMSO controls (fold change (ratio)); higher = more amine produced, active = hit call of the paper (significant change in both replicates, either direction)
In short: as §2

[9] = test system: Klebsiella aerogenes DSM 30053; assay: as above
In short: as §2

Escherichia coli IAI1 [10] = assay: fold change of Cadaverine concentration vs plate DMSO controls (fold change (ratio)); higher = more amine produced, active = hit call of the paper (significant change in both replicates, either direction)
In short: as §2

[11] = test system: Klebsiella aerogenes DSM 30053; assay: as above
In short: as §2

[12] = test system: Ruminococcus gnavus DSM 108212; assay: fold change of 2-Phenylethylamine concentration vs plate DMSO controls (fold change (ratio)); higher = more amine produced, active = hit call of the paper (significant change in both replicates, either direction)
In short: as §2

SMILES | growth [1] | growth (Escherichia coli IAI1 [2]) | growth [3] | growth [4] | fold change of Histamine concentration [5] | fold change of Tryptamine concentration [6] | fold change of Tryptamine concentration [7] | fold change of Putrescine concentration (Escherichia coli IAI1 [8]) | fold change of Putrescine concentration [9] | fold change of Cadaverine concentration (Escherichia coli IAI1 [10]) | fold change of Cadaverine concentration [11] | fold change of 2-Phenylethylamine concentration [12]
OCCOCCN1CCN(C2=Nc3ccccc3Sc3ccccc32)CC1 [Quetiapine hemifumarate] (20 µM) | 0.966 | 1.13 | 1.07 | 0.982 | 0.894 (inactive) | 1 (inactive) | 1.01 (inactive) | 1.09 (inactive) | 0.978 (inactive) | 0.892 (inactive) | 1.03 (inactive) | 0.991 (inactive)
CCC(C)(C)C(=O)O[C@H]1C[C@@H](C)C=C2C=C[C@H](C)[C@H](CC[C@@H]3C[C@@H](O)CC(=O)O3)[C@H]21 [Simvastatin] (20 µM) | 1.01 | 1.05 | 1.25 |  | 0.919 (inactive) | 0.967 (inactive) | 0.995 (inactive) | 1 (inactive) | 1.03 (inactive) | 1 (inactive) | 1.03 (inactive) | 0.991 (inactive)
CCCc1c2oc(C(=O)O)cc(=O)c2cc2c(=O)cc(C(=O)O)n(CC)c12 [Nedocromil sodium] (20 µM) | 0.949 | 0.993 | 1 | 0.981 | 1.06 (inactive) | 0.924 (inactive) | 0.987 (inactive) | 0.999 (inactive) | 1.01 (inactive) | 1.04 (inactive) | 0.984 (inactive) | 1 (inactive)
CC1COc2c(N3CCN(C)CC3)c(F)cc3c(=O)c(C(=O)O)cn1c23 (centres undefined) [Ofloxacin] (20 µM) | 0.0346 | 0.0388 | 0.256 |  | 0.09 (active) | 0.0354 (active) | 0.997 (inactive) | 0.809 (inactive) | 0.653 (active) | 0.187 (active) | 0.961 (inactive) | 1.06 (inactive)
Clc1ccc(Nc2nnc(Cc3ccncc3)c3ccccc23)cc1 [Vatalanib] (20 µM) | 1.06 | 1.19 | 1.08 |  | 0.91 (inactive) | 1.12 (inactive) | 1.02 (inactive) | 1.17 (inactive) | 0.942 (inactive) | 0.945 (inactive) | 1.02 (inactive) | 1.01 (inactive)
Clc1cc(Cl)c(OCC#CI)cc1Cl [Haloprogin] (20 µM) | 0.986 | 0.942 | 0.967 |  | 1.01 (inactive) | 0.977 (inactive) | 0.777 (inactive) | 1.09 (inactive) | 0.953 (inactive) | 1.04 (inactive) | 0.987 (inactive) | 0.861 (inactive)
Nc1ncn(C2OC(CO)C(O)C2O)c(=O)n1 (centres undefined) [Azacytidine-5] (20 µM) | 1.02 | 0.811 | 0.974 |  | 1.03 (inactive) | 0.953 (inactive) | 0.881 (inactive) | 0.794 (inactive) | 1.01 (inactive) | 1.72 (active) | 0.985 (inactive) | 0.935 (inactive)
CC/C=C(\C(=O)N[C@@H]1C(=O)N2C(C(=O)OCOC(=O)C(C)(C)C)=C(COC(N)=O)CS[C@H]12)c1csc(N)n1 [Cefcapene pivoxil hydrochloride monohydrate] (20 µM) | 0.716 | 0.786 | 1.07 |  | 0.95 (inactive) | 1.1 (inactive) | 1.02 (inactive) | 0.961 (inactive) | 0.964 (inactive) | 1.06 (inactive) | 1.03 (inactive) | 1.01 (inactive)
COc1cc(Cc2cnc(N)nc2N)cc(OC)c1OC [Trimethoprim] (20 µM) | 1.03 | 0.272 | 0.472 |  | 0.522 (active) | 0.974 (inactive) | 0.895 (inactive) | 0.829 (inactive) | 1.22 (inactive) | 1.78 (active) | 1 (inactive) | 0.84 (inactive)
C[C@H]1COc2c(N3CCN(C)CC3)c(F)cc3c(=O)c(C(=O)O)cn1c23 [Levofloxacin] (20 µM) | 0.012 | 0.012 | 0.11 |  | 0.107 (active) | 0.0435 (active) | 0.755 (active) | 0.521 (active) | 0.657 (active) | 0.226 (active) | 0.953 (inactive) | 0.823 (inactive)
Cc1c(C)c2c(c(C)c1O)CCC(C)(COc1ccc(CC3SC(=O)NC3=O)cc1)O2 (centres undefined) [Troglitazone] (20 µM) | 1.31 | 0.981 | 1.1 |  | 0.914 (inactive) | 0.721 (active) | 0.696 (active) | 1.01 (inactive) | 0.995 (inactive) | 1.01 (inactive) | 1.01 (inactive) | 0.777 (active)
C=CCc1ccc(OC)c(OC)c1 [Methyleugenol] (20 µM) | 0.942 | 1.08 | 0.993 | 1.06 | 0.992 (inactive) | 0.986 (inactive) | 1.02 (inactive) | 1.02 (inactive) | 0.921 (inactive) | 0.988 (inactive) | 1.15 (inactive) | 1.02 (inactive)
Nc1nc2[nH]cc(CCc3ccc(C(=O)N[C@@H](CCC(=O)O)C(=O)O)cc3)c2c(=O)[nH]1 [Pemetrexed disodium] (20 µM) | 1.11 | 1.25 | 0.529 |  | 0.471 (inactive) | 1.04 (inactive) | 0.788 (inactive) | 1.07 (inactive) | 0.577 (inactive) | 0.876 (inactive) | 0.663 (inactive) | 0.811 (inactive)
CC(C)c1ccc2oc3nc(N)c(C(=O)O)cc3c(=O)c2c1 [Amlexanox] (20 µM) | 0.911 | 1.2 | 1.05 | 0.857 | 0.877 (inactive) | 1.07 (inactive) | 1.03 (inactive) | 1.1 (inactive) | 0.984 (inactive) | 0.957 (inactive) | 1.03 (inactive) | 1.02 (inactive)
O=C1C(=O)c2ccccc2C(O)=C1C1CCC(c2ccc(Cl)cc2)CC1 (centres undefined) [Atovaquone] (20 µM) | 1.24 | 1.02 | 1.07 |  | 1.01 (inactive) | 0.793 (inactive) | 0.753 (active) | 0.973 (inactive) | 1.03 (inactive) | 0.989 (inactive) | 1 (inactive) | 0.747 (active)
C=CC1=C(C(=O)O)N2C(=O)[C@@H](NC(=O)/C(=N\OCC(=O)O)c3csc(N)n3)[C@H]2SC1 [Cefixime] (20 µM) | 0.286 | 0.0263 | 1.12 |  | 0.931 (inactive) | 0.826 (inactive) | 0.964 (inactive) | 0.484 (active) | 1.03 (inactive) | 2.08 (active) | 1.05 (inactive) | 0.932 (inactive)
COc1ccc(C(Cl)=C(c2ccc(OC)cc2)c2ccc(OC)cc2)cc1 [Chlorotrianisene] (20 µM) | 1.07 | 0.924 | 0.946 |  | 0.94 (inactive) | 0.978 (inactive) | 1.06 (inactive) | 1.01 (inactive) | 0.998 (inactive) | 1 (inactive) | 1 (inactive) | 1.07 (inactive)
C[C@H](CCc1ccccc1)NC[C@H](O)c1ccc(O)c(C(N)=O)c1 [Dilevalol] (20 µM) | 1.02 | 0.978 | 1.11 | 1.1 | 0.929 (inactive) | 1.04 (inactive) | 0.98 (inactive) | 1.02 (inactive) | 1.01 (inactive) | 0.974 (inactive) | 1.01 (inactive) | 1.01 (inactive)
CCCCCCCCNC(C)C(O)c1ccc(SC(C)C)cc1 (centres undefined) [Suloctidil] (20 µM) | 1.12 | 1.08 | 1.06 |  | 0.987 (inactive) | 0.983 (inactive) | 0.729 (active) | 1.03 (inactive) | 0.977 (inactive) | 0.983 (inactive) | 0.996 (inactive) | 0.785 (active)
O=C1CN(/N=C/c2ccc(-c3ccc([N+](=O)[O-])cc3)o2)C(=O)N1 [Dantrolene sodium salt] (20 µM) | 1.04 | 0.986 | 0.993 | 0.79 | 0.984 (inactive) | 0.968 (inactive) | 1.01 (inactive) | 0.991 (inactive) | 0.979 (inactive) | 1.06 (inactive) | 0.99 (inactive) | 0.939 (inactive)
CC/C(=C(\c1ccccc1)c1ccc(OCCN(C)C)cc1)c1ccccc1 [Tamoxifen citrate] (20 µM) | 1.11 | 1.06 | 1.02 |  | 0.918 (inactive) | 0.977 (inactive) | 0.657 (active) | 1.06 (inactive) | 0.989 (inactive) | 1.05 (inactive) | 1 (inactive) | 0.738 (inactive)
CC[N+](C)(CC)CCC[n+]1c(-c2ccccc2)c2cc(N)ccc2c2ccc(N)cc21 [Propidium iodide] (20 µM) | 1.18 | 1.07 | 1.08 |  | 1.07 (inactive) | 1.07 (inactive) | 1.05 (inactive) | 0.99 (inactive) | 1 (inactive) | 1 (inactive) | 0.999 (inactive) | 1.08 (inactive)
NC(=O)c1cc[n+](CC2=C(C(=O)O)N3C(=O)[C@@H](NC(=O)C(c4ccccc4)S(=O)(=O)[O-])[C@H]3SC2)cc1 (some centres undefined) [Cefsulodin Sodium Salt Hydrate] (20 µM) | 0.555 | 1.04 | 1.02 |  | 1.03 (inactive) | 0.838 (inactive) | 0.779 (inactive) | 1.06 (inactive) | 0.997 (inactive) | 1.1 (inactive) | 0.992 (inactive) | 0.836 (inactive)
